Many of the other results were omitted from the sample, so hits are more common in it than they were.
FBPA Giardia inh: Giardia lamblia aldolase inhibition | A8B2U2 | purified Giardia FBPA | Potency, µM (doses to about 59.6 µM), hits mostly inhibitors | 290,000 tested, 0.71% active | AID 2451; also: nearly all actives have a fitted effect of over 55% in size
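Giardia FBPA (40 nM reagent) was preincubated 10 min at RT with compound (up to 57.5 uM final), then substrate plus GAPDH/TPI/NAD/arsenate coupling system with diaphorase/resazurin was added; resorufin fluorescence (525/598 nm) was read after 20 min.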
Shiga toxin inh: inhibitors of Shiga toxin in Vero cells | AID 2315 | inhibition, % at 38.7 µM | Vero cells, Shiga toxin protein synthesis inhibition reporter | 290,000 tested, 9.2% active; in the data active = inhibition mostly above about 28%, no sharp cut-off; inactive = mostly below about 43%
LmPK inhibitor: inhibitors of Leishmania mexicana pyruvate kinase. purified LmPK, Kinase-Glo ATP luminescence, 1 h. 290,000 tested, 0.37% active. Potency, µM (top dose mostly 57.5 µM), actives largely listed as inhibitors. AID 1721
Target sequence (Q27686 whole entry, looked up): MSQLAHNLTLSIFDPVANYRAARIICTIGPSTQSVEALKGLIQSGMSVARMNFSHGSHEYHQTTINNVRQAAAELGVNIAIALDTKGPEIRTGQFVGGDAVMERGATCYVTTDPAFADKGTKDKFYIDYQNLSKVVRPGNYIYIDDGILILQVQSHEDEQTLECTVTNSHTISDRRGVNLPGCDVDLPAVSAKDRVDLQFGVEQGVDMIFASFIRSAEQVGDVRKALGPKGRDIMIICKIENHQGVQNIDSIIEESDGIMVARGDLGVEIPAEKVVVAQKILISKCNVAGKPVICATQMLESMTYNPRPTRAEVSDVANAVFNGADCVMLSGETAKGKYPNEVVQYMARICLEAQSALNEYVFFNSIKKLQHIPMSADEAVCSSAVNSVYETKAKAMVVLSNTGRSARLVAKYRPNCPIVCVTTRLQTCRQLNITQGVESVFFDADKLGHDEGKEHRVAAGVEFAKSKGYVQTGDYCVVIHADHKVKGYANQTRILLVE
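Pyruvate kinase activity monitored as ATP production (luciferase luminescence). Conditions: 0.1 nM enzyme, 0.5 mM PEP, 0.1 mM ADP, 1 h, RT; normalized against uninhibited and no-enzyme wells.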
TbPYK inhibitor: T. brucei pyruvate kinase inhibition | Q57TT1 | TbPYK enzyme, Kinase-Glo Plus ATP luminescence, 45 min | Potency, µM (top dose mostly 76.8 µM), actives largely listed as inhibitors | 410,000 tested, 0.12% active | AID 624173; also: nearly all actives have a fitted effect of over 50% in size
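ADP (130 uM final) triggers the TbPYK reaction after compound addition; incubation is 45 min at room temperature. Kinase-Glo Plus is then added and luminescence imaged. Normalized data are fitted to concentration-effect curves.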
Sm TGR block: blocks Schistosoma mansoni thioredoxin glutathione reductase; Q962Y6; purified TGR, DTNB reduction, TNB absorbance 405 nm; Potency, µM (doses to about 114 µM), usual class: inhibitors; 360,000 tested, 3% active; also: nearly all actives have a fitted effect of over 60% in size
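TGR 20 nM + NADPH 100 uM (dispensed conc.), cpd preinc 15 min RT; start with NADPH (500 uM addition) then DTNB (15 mM addition). Kinetic TNB absorbance, 405 nm filter. Four-parameter Hill fit across titration.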
Cycloheximide cs: counter-screen hit for Shiga toxin inhibitors, cycloheximide; cell reporter, cycloheximide protein synthesis inhibition counterscreen; max response, %; 300,000 tested, 12% active; AID 2314; in the data active = max response mostly above about 13%, no sharp cut-off; inactive = mostly below about 14%; also: read at 38.3 µM for the half of the compounds with a filed dose
A number is an active result. Unless noted, calls follow the shape of the dose curve; as a rule, active = well fitted curve in the direction sought with a large enough effect; inconclusive = small, poorly fitted or top-dose-only effect, or another doubt; inactive = no such curve, though single readings can be large; an effect the other way counts as inactive or inconclusive.

For CC(/C=N/NC(=O)c1cccs1)=C\c1ccccc1 the results were FBPA Giardia inh inactive, Shiga toxin inh 144.9, LmPK inhibitor inactive, TbPYK inhibitor inactive, Sm TGR block inactive and Cycloheximide cs 41.8.
CN1C(=S)SC(/[N+]([O-])=C/c2cccnc2)C1(C)C (stereo not drawn) was read as FBPA Giardia inh inactive, Shiga toxin inh inactive, LmPK inhibitor inactive, TbPYK inhibitor inactive, Sm TGR block inactive and Cycloheximide cs inactive.
Screening Nc1nonc1-n1nnc(C(=O)N/N=C/c2ccoc2)c1-c1ccccc1 returned FBPA Giardia inh inactive, Shiga toxin inh inactive, LmPK inhibitor inactive, TbPYK inhibitor inactive, Sm TGR block inactive and Cycloheximide cs inactive.
For COc1ccc(C(=O)Oc2cc(N)n(S(=O)(=O)c3ccccc3)n2)cc1 the results were FBPA Giardia inh inactive, Shiga toxin inh inactive, LmPK inhibitor inactive, TbPYK inhibitor inactive, Sm TGR block inactive and Cycloheximide cs inactive.
COc1ccc(C)cc1NC(=O)CSc1ccc(-c2ccccn2)nn1 was read as Shiga toxin inh inactive, LmPK inhibitor inactive, TbPYK inhibitor inactive, Sm TGR block inactive and Cycloheximide cs 11.4.
`COc1cc(NC(=O)[C@H]2O[C@@H](n3cnc4c(N)ncnc43)[C@H](O)[C@@H]2O)cc(OC)c1OC` gave TbPYK inhibitor inactive.
Screening Cc1ccc2c(c1)CCCN2C(=O)CSc1ccccc1 returned Shiga toxin inh inactive, LmPK inhibitor inactive, TbPYK inhibitor inactive, Sm TGR block inactive and Cycloheximide cs 12.
For Cc1ccc(NC(=O)Cn2cc3c(n2)CCC(C)C3)cc1C (stereo not drawn) the results were TbPYK inhibitor inactive and Sm TGR block inactive.
Screening CCCOc1ccc(-c2csc3nc[nH]c(=O)c23)cc1 returned FBPA Giardia inh inactive, Shiga toxin inh 46.7, LmPK inhibitor inactive, TbPYK inhibitor inactive, Sm TGR block inactive and Cycloheximide cs 40.5.
For C/C(=N\NC(=O)c1nn(C)cc1Br)c1ccc(NC(=O)c2ccncc2)cc1 the results were FBPA Giardia inh inactive, Shiga toxin inh 105, LmPK inhibitor inactive, TbPYK inhibitor inactive, Sm TGR block inactive and Cycloheximide cs 59.
Screening Clc1nnc(N/N=C/c2ccccc2)c2ccccc12 returned FBPA Giardia inh inactive, Shiga toxin inh inactive, LmPK inhibitor inactive, TbPYK inhibitor inactive, Sm TGR block inactive and Cycloheximide cs 47.
Cn1cnnc1SCC(=O)c1ccc2c(c1)CCCC2 was read as FBPA Giardia inh inconclusive, Shiga toxin inh 69, LmPK inhibitor inactive, TbPYK inhibitor inactive, Sm TGR block inactive and Cycloheximide cs 32.
For CCC(O)c1cnc(OCc2ccccc2)nc1OCc1ccccc1 (stereo not drawn) the results were TbPYK inhibitor inactive.
`O=C(NN=Cc1c(O)ccc2ccccc12)C1CC1` gave TbPYK inhibitor inactive.
Screening O=C(COC(=O)C1CC2CCCC(C1)C2=O)Nc1ccc(Cl)cn1 (stereo not drawn) returned TbPYK inhibitor inactive and Sm TGR block inactive.
For CCOC(=O)N1CCN(C(=O)C2CC(c3ccccc3OC)=NO2)CC1 (stereo not drawn) the results were FBPA Giardia inh inactive, Shiga toxin inh inactive, LmPK inhibitor inactive, TbPYK inhibitor inactive, Sm TGR block inactive and Cycloheximide cs inactive.
For O=[N+]([O-])c1ccc(N/N=C/c2cccc(O)c2)cc1 the results were FBPA Giardia inh inactive, Shiga toxin inh 113.2, LmPK inhibitor inactive, TbPYK inhibitor inactive, Sm TGR block inactive and Cycloheximide cs 52.9.
For Nc1c(C(=O)N2CCCC2)sc2nc3c(cc12)CCCCCC3 the results were FBPA Giardia inh inactive, Shiga toxin inh 103, LmPK inhibitor inactive, TbPYK inhibitor inactive, Sm TGR block inactive and Cycloheximide cs 44.
`NC(=O)c1ccccc1C[C@H](C(=O)O)N1C(=O)c2ccc(C(=O)O)cc2C1=O` gave FBPA Giardia inh inactive, Shiga toxin inh inactive, Sm TGR block inactive and Cycloheximide cs inactive.
Screening CC(C)N(C(=O)COC(=O)c1cccc(S(=O)(=O)N2CC3(C)CC2CC(C)(C)C3)c1)C(C)C (stereo not drawn) returned TbPYK inhibitor inactive and Sm TGR block inactive.
FC(F)(F)c1cnc(-c2cnc(-c3ccncc3)nc2)c(Cl)c1 was read as FBPA Giardia inh inactive, Shiga toxin inh inactive, LmPK inhibitor inactive, TbPYK inhibitor inactive, Sm TGR block inactive and Cycloheximide cs 20.
Screening CC(=O)c1cccc(OCc2cc(C(=O)N3CCSCC3)no2)c1 returned Shiga toxin inh 150, LmPK inhibitor inactive, TbPYK inhibitor inactive, Sm TGR block inactive and Cycloheximide cs 48.
CC1CCCN(c2nc(N(C)c3ccccc3)nc(N)c2[N+](=O)[O-])C1 (stereo not drawn) was read as FBPA Giardia inh inactive, Shiga toxin inh inactive, LmPK inhibitor inactive, TbPYK inhibitor inactive, Sm TGR block inactive and Cycloheximide cs 20.
`COC(=O)CSC(C(=O)Nc1ccc(C)c(C)c1)c1ccccc1` (stereo not drawn) gave FBPA Giardia inh inactive, Shiga toxin inh 44.0, LmPK inhibitor inactive, TbPYK inhibitor inactive, Sm TGR block inactive and Cycloheximide cs inactive.
`Cc1nc2cc(NC(=O)c3cccc(S(C)(=O)=O)c3)ccc2o1` gave FBPA Giardia inh inactive, Shiga toxin inh inactive, LmPK inhibitor inactive, TbPYK inhibitor inactive, Sm TGR block inactive and Cycloheximide cs 13.
Screening CCOC(=O)C1CCN(C(c2cccc(F)c2)c2sc3nc(C)nn3c2O)CC1 (stereo not drawn) returned FBPA Giardia inh inactive, Shiga toxin inh inactive, LmPK inhibitor inactive, TbPYK inhibitor inactive, Sm TGR block inactive and Cycloheximide cs inactive.
O=C(N/N=C/c1c(O)ccc2ccccc12)c1[nH]ncc1Br was read as FBPA Giardia inh inactive, Shiga toxin inh 82, LmPK inhibitor inactive, TbPYK inhibitor inactive, Sm TGR block inactive and Cycloheximide cs 44.
Screening CCOc1ccc(CNC(=O)CN2C(=O)C3CCCCN3c3ccc(C(=O)N4CCCC4)cc32)cc1 (stereo not drawn) returned TbPYK inhibitor inactive and Sm TGR block inactive.
COc1ccc(C(=O)Nc2nnc(-c3ccccc3)s2)cc1 was read as FBPA Giardia inh inactive, Shiga toxin inh inactive, LmPK inhibitor inactive, TbPYK inhibitor inactive, Sm TGR block inactive and Cycloheximide cs inactive.
For Cc1nc2c(C(=O)NCCCN(CC(C)C)CC(C)C)cnn2c(C)c1Cc1c(F)cccc1Cl the results were TbPYK inhibitor inactive and Sm TGR block inactive.
For CC(C)CNC(=S)Nc1ccc(Oc2ccccc2)cc1 the results were FBPA Giardia inh inactive, Shiga toxin inh inactive, LmPK inhibitor inactive, TbPYK inhibitor inactive, Sm TGR block inactive and Cycloheximide cs 21.
Screening CCC(CC)C(=O)Nc1c(C(=O)N2CCN(c3ccccc3F)CC2)oc2ccccc12 returned TbPYK inhibitor inactive and Sm TGR block inactive.
